A selection: hits, their analogues and other compounds. The true share with any hit is near 5.2%.
SKN-1 inh = C. elegans SKN-1 inhibition | inhibition, % at 21.8 µM | actives 0.49% (n = 360,000) | C. elegans VP596 Pgst-4::GFP/RFP ratio, acrylamide-induced, 24 h | AID 624304;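 active means interference check ratio from 0.5 to 1.5 plus GFP to RFP signal ratio inhibition reaching or exceeding a fixed threshold, cut at about 30% in these data, passing the limit was not always enough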
esBAF inh = inhibitors of esBAF chromatin remodeling in mouse ES cells | Bmi1-luciferase knock-in reporter, 24 h; 100% = twice the neutral-well signal | reporter increase, % at 12.5 µM | actives 2% (n = 350,000) | AID 602393; in the data active means activation above about 40%; inconclusive means no clear call, values can overlap the other calls;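 further: a rise in the Bmi1 reporter signal indicates esBAF inhibition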
NR3A LBD binder = modulators (binders) of human NR3A ligand-binding domain; NR3A LBD differential scanning fluorimetry, Tm shift; 0% = protein alone, 100% = glycine-bound protein; AID 1259313; Tm shift relative to glycine control, % at 25 µM; actives 2.5% (n = 340,000);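 active means melting temperature shift of at least 10% of the positive control shift, at one fixed dose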
Vif inh = inhibitors of HIV Vif. HEK293T cells, Vif self-association by quenched fluorescence, imaging, 24 h. actives 0.35% (n = 340,000). AID 602346. inhibition, % at 7.49 µM; in the data active means inhibition above about 50%, passing the limit was not always enough; inconclusive means no clear call, values can overlap the other calls; inactive means below about 31%
SMARCA2 act = increases SMARCA2 function in MMTV reporter cells; actives 1% (n = 370,000); activation, % at 9.1 µM; MG213 cells, MMTV-luciferase reporter, dexamethasone, overnight; in the data active means activation above about 7.8%
NadD inh = inhibitors of Staphylococcus aureus NadD. actives 0.78% (n = 360,000). inhibition, % at 20 µM. purified NadD enzyme, colorimetric absorbance read-out. AID 602399; in the data active means inhibition above about 26%
Numbers stand for hits; n = inactive; u = inconclusive; x = not tested or not shown.

SMILES	SKN-1 inh	esBAF inh	NR3A LBD binder	Vif inh	SMARCA2 act	NadD inh
Cc1ccccc1NP(=O)(Oc1ccccc1F)Oc1ccccc1F	n	x	11.2	n	n	n
C/C(=N\N1CCCCCC1)c1c(O)n(-c2ccc(C)cc2)c(=O)[nH]c1=O	n	x	n	68.0	n	n
O=C(O)[C@H]1[C@H](CO)[C@H]2Cn3c(ccc(-c4ccccc4)c3=O)[C@@H]1N2CC1CCCCC1	x	n	x	x	x	x
CC=Cc1ccc2n(c1=O)C[C@H]1[C@H](CO)[C@@H](C(=O)N(C)C)N[C@@H]21 (mixture of isomers)	x	n	x	x	x	x
O=C1NC(=O)N(c2ccc(Cl)cc2)C(=O)/C1=C\c1ccc(Sc2nc3ccccc3[nH]2)o1	n	x	n	n	n	55.5
COC(=O)[C@H]1[C@H](CO)[C@H]2Cn3c(ccc(C4=CCCC4)c3=O)[C@@H]1N2C(=O)C1CCCCC1	x	n	x	x	x	x
COC(=O)c1ccc(NC(=O)CSc2nc3ccc(N4C(=O)C5C6C=CC(C6)C5C4=O)cc3s2)cc1 (centres undefined)	n	x	12.1	n	n	n
O=C(Nc1ccc(Cl)cc1)O/N=C(\c1ccccc1)c1ccccn1	n	n	11.1	n	n	n
O=C(Nc1ccc(OC(=O)N2CCCC2)cc1)N1CCOCC1	38.1	n	n	n	n	n
Oc1c(Cl)cccc1Cc1cc(Cl)cc(Cl)c1O	n	n	12.3	n	n	n
O=C1NC(=O)C(=Cc2ccc(-c3ccc(Cl)cc3)o2)C(=O)N1	n	n	n	n	x	38.8
O=C1NC(=S)N(c2ccc(Cl)cc2)C(=O)/C1=C/N1CCN(C(=O)c2ccco2)CC1	43.8	n	n	n	n	n
O=C(c1cc(C(=O)NCc2ccc(Cl)cc2)c(=O)n(Cc2ccc(Cl)cc2)c1)c1cc(F)ccc1O	n	x	18.0	n	n	n
Cc1ccc(N2C(=O)NC(=O)/C(=C/c3ccc(-c4ccc(C(=O)O)c(Cl)c4)o3)C2=O)cc1	n	x	n	n	n	41.7
CCCN1[C@@H]2Cn3c(ccc(-c4ccc(OC)cc4)c3=O)[C@H]1[C@@H](C(=O)OC)[C@@H]2CO	x	n	x	x	x	x
C/C(=N\N1CCCCCC1)c1c(O)n(-c2ccc(Cl)cc2)c(=O)[nH]c1=O	n	n	n	n	n	n
Cc1cc(C=C2C(=O)NC(=S)NC2=O)c(C)n1C1CCCC1	n	48.4	n	n	n	n
O=[N+]([O-])c1ccc(Cl)c([N+](=O)[O-])c1	n	n	n	n	n	n
N#CC(C#N)=NNc1ccc(S(N)(=O)=O)cc1	n	x	n	n	n	41.0
CC/C(=N\N1CCCCCC1)c1c(O)n(-c2ccc(C)cc2)c(=O)[nH]c1=O	n	x	21.3	n	n	n
N#Cc1cccc(-c2ccc([C@H]3[C@H]4CN(C(=O)Cc5cccnc5)CCCCN4[C@H]3CO)cc2)c1	x	n	x	x	x	x
CNc1ccc2nc3ccccc3[n+](C)c2c1	n	n	11.8	n	n	n
O=C(Cc1ccccc1)N1C[C@@H]2[C@H](c3ccccc31)[C@@H](CO)N2Cc1ccccc1	x	n	x	x	x	x
COC(=O)[C@@H]1[C@@H](CO)[C@@H]2Cn3c(ccc(-c4ccccc4F)c3=O)[C@H]1N2Cc1ccncc1	x	n	x	x	x	x
COc1cc(Br)cc(CN2CCN(C)CC2)c1O	n	n	11.1	n	x	n
SMILES	SKN-1 inh	esBAF inh	NR3A LBD binder	Vif inh	SMARCA2 act	NadD inh
CCOC(=O)C(O)(c1ccc(NC(=O)NC2CCCCC2)cc1)C(F)(F)F (centres undefined)	n	45.6	n	n	n	n
O=C(O)[C@H]1[C@H](CO)[C@H]2Cn3c(ccc(-c4ccncc4)c3=O)[C@@H]1N2C(=O)C1CCC1	x	n	x	x	x	x
COc1cc(C2c3cc4c(cc3CC3COC(=O)C32)OCO4)cc(OC)c1OC (centres undefined)	n	n	n	86.7	n	n
O=C(O)Cn1cc(/C=C2\C(=O)NC(=O)N(c3ccc(Cl)cc3)C2=O)c2ccccc21	n	n	n	n	n	n
CON(C)C(=O)Nc1ccc(Cl)cc1	n	n	n	n	n	n
C/C(=N\NC(=O)c1ccccc1O)c1c(O)n(C2CCCCC2)c(=O)[nH]c1=O	n	n	12.9	n	n	n
C[n+]1c2ccccc2nc2ccc(NCCO)cc21	n	n	n	u	n	n
Cc1cc(/C=C2\C(=O)NC(=O)N(c3cccc(F)c3)C2=O)c(C)n1-c1ccc(C(=O)O)c(Cl)c1	n	n	n	n	n	n
O=C(Nc1ccc(F)cc1)c1c(O)c2c(n(Cc3ccccc3)c1=O)CCCC2	n	x	10.6	n	n	n
CCOC(=O)C(O)(c1ccc(NC(=O)c2ccc(Cl)c(Cl)c2)cc1)C(F)(F)F (centres undefined)	n	n	10.9	n	n	n
Fc1ccc(N2Cc3ccccc3-n3nncc3C2)cc1	n	n	x	n	n	n
C/C=C/c1ccc([C@@H]2[C@H](CO)N3CCCCN(C(=O)Cc4cccnc4)C[C@@H]23)cc1	x	n	x	x	x	x
Cc1cccc(NP(=O)(Oc2ccccc2)Oc2ccccc2)c1C	n	n	n	n	n	n
O=C(OCc1ccccc1)N1CCC2CC1c1cc(N3Cc4ccccc4-n4nncc4C3)ccc12 (centres undefined)	n	76.7	x	x	n	n
CC=Cc1ccc2n(c1=O)C[C@H]1[C@H](CO)[C@@H](C(=O)OC)[C@@H]2N1CC1CCOCC1 (mixture of isomers)	x	n	x	x	x	x
COc1ccc(-c2ccc([C@H]3[C@H]4CN(C(=O)Cc5ccncc5)CCCCN4[C@H]3CO)cc2)cc1	x	n	x	x	x	x
COc1ccc(Br)cc1CN1CCN(CCO)CC1	n	n	n	n	n	n
O=C(O)[C@H]1[C@H](CO)[C@H]2Cn3c(ccc(-c4ccncc4)c3=O)[C@@H]1N2C(=O)C1CCCCC1	x	n	x	x	x	x
COc1ccc(-c2ccc([C@@H]3[C@@H](CO)N4CCCCN(C(=O)Cc5ccncc5)C[C@H]34)cc2)cc1	x	n	x	x	x	x
C/C(=N\NC(=O)c1ccccc1Cl)c1c(O)n(C2CCCCC2)c(=O)[nH]c1=O	n	n	n	n	n	n
CN1C(=O)C(c2ccc([N+](=O)[O-])cc2[N+](=O)[O-])C(=O)N(C)C1=O	n	n	10.0	n	n	n
CNc1ccc2oc(C[C@H]3O[C@@]4(CC[C@H]3C)O[C@H]([C@H](C)C(=O)c3ccc[nH]3)[C@H](C)C[C@H]4C)nc2c1C(=O)O	n	n	n	n	n	58.9
CCOC(=O)C(O)(c1ccc(N=c2ccccn2C)cc1)C(F)(F)F (centres undefined)	n	x	n	n	n	n
COC(=O)[C@H]1[C@H](CO)[C@H]2Cn3c(ccc(-c4ccccc4)c3=O)[C@@H]1N2CCc1ccccc1	x	n	x	x	x	x
O=C1NC(=S)N(c2ccc(F)cc2)C(=O)/C1=C\c1ccoc1	n	n	n	n	x	31.6
O=C(Cc1cccnc1)N1CCCCN2[C@H](CO)[C@@H](c3ccc(C#CC4CCCC4)cc3)[C@@H]2C1	x	n	x	x	x	x
O=C1NC(=O)C(=Cc2ccc(Sc3ccccc3)o2)C(=O)N1	n	x	n	n	n	n
